PLAP act: activates human placental alkaline phosphatase; purified PLAP enzyme, luminescent substrate read-out; stronger effect = higher value; activation fold at 20 µM; 96,000 compounds, 1.2% hits; AID 696; in the data active = activation fold above about 2
Target sequence (P05187 whole entry, looked up): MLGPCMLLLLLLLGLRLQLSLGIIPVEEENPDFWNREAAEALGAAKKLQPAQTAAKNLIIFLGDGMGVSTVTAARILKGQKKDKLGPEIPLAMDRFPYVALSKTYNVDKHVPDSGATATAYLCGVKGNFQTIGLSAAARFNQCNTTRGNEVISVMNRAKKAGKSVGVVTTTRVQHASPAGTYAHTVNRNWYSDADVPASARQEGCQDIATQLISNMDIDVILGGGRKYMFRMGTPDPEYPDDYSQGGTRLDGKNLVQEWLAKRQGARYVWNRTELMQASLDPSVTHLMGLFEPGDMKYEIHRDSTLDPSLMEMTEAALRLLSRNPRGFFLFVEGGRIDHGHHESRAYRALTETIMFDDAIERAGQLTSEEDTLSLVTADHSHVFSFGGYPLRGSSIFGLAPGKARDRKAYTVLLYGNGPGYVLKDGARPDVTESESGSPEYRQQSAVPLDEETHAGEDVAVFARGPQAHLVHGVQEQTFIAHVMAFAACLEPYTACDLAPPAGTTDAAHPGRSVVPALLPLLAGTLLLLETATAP
CYP2C19 inh: human CYP2C19 inhibition; P33261; CYP2C19 Supersomes, luciferin-H EGE luminescence, 30 min; inhibition, % at 5 µM; 96,000 compounds, 21% hits; AID 778;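 active = CYP2C19 inhibition above a set limit at 5 µM in the primary screen, cut at about 50% in these data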;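 note: plate controls were negative control wells for no effect and 2.5 mM tranylcypromine positive control for full effect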
CYP2C9 inhib: human CYP2C9 inhibition | P11712 | CYP2C9 Supersomes, luciferin-H conversion, luminescence | inhibition, % at 5 µM | 96,000 compounds, 20% hits;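 active = blocking of liver enzyme CYP2C9 beyond about 50% at 5 µM, limit read from the data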
CYP2C9 act: activators of human CYP2C9; 96,000 compounds, 1.4% hits; P11712; recombinant CYP2C9, luciferin-H conversion, luminescence; stronger effect = higher value; factor 1 = untreated enzyme, 0 = blocked; activation factor at 5 µM;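 active = activation factor of 2 or more for CYP2C9 at a 5 µM dose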;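 note: 0 = sulfaphenazole-blocked wells and 1 = vehicle-only wells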
CYP2C19 act: cytochrome P450 2C19 (human) activation. 96,000 tested, under 10 active. AID 1025. recombinant CYP2C19, luciferin-H EGE luminescence; stronger effect = higher value; 0 = fully inhibited enzyme, 1 = untreated enzyme. P33261. activation factor at 5 µM;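 active = activation factor of at least 2 at 5 µM in the primary screen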;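 note: 0 = wells with 2.5 mM tranylcypromine and 1 = vehicle-only wells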
Starred values were filed as active, the others as inactive. Hits are enriched below; roughly 31% of the tested compounds scored in any of these assays.

SMILES	PLAP act	CYP2C19 inh	CYP2C9 inhib	CYP2C9 act	CYP2C19 act
O=C(NCc1ccccc1)NC1(C(=O)N2CCN(c3ccccc3)CC2)CCCCC1	1.3	57*	33	0.7	0.4
CCCN(CCC)CCNC(=O)C1CC(=O)N(c2ccc(OC)cc2)C1c1ccc(OC)cc1 (stereo not given)	1.6	-5	0	1	1.1
CCC(=O)Nc1ccccc1Oc1ccccc1	1.3	49	34	0.7	0.5
O=C(c1ccc(S(=O)(=O)NCC2CCCO2)cc1)N1CCc2ccccc21 (stereo not given)	1.1	11	23	0.8	0.9
Brc1ccc2c(c1)CNc1c(ncnc1N1CCOCC1)O2	1.1	98*	58*	0.4	0
CCCn1nnnc1SCC(=O)NNC(=O)C1CCCCC1	1.5	-3	6	0.9	1
Cc1cc(C)cc(NC(=O)C2CCN(S(=O)(=O)c3c(C)n[nH]c3C)CC2)c1	1.3	22	-72	1.7	0.8
O=C(OCCN1CCN(c2ncc(C(F)(F)F)cc2Cl)CC1)c1ccc(Cl)cc1	1.6	14	67*	0.3	0.9
Cc1ccc(OCc2nn3c(-c4n[nH]c5c4CCC5)nnc3s2)cc1	1.2	8	18	0.8	0.9
CCc1nc(N2CCN(C(=O)c3ccccc3)CC2)c(C#N)c2c1COC(C)(C)C2	1.5	75*	77*	0.2	0.2
Cc1ccc(Sc2ccc(NC(=O)c3ccc(S(C)(=O)=O)cc3Cl)cc2)cc1	0.9	-12	-18	1.2	1.1
O=C(Nc1ccc2c(c1)OCO2)c1nn(-c2ccccc2)c(=O)c2ccccc12	0.8	3	16	0.8	1
CC(C)(C)NC(=O)c1cccc(NC(=O)CSc2ccccc2)c1	1.2	4	35	0.7	1
CC1CN(C(=O)Nc2ccc3c(c2)OCO3)CC(C)O1 (stereo not given)	1.3	19	-5	1	0.8
COc1ccc(C(=O)/C=C/Nc2cc(C)on2)cc1	0.8	58*	36	0.6	0.4
CCOC(=O)N1CCN(S(=O)(=O)c2cccs2)CC1	0.8	57*	24	0.8	0.4
Cc1cc2cc(C)c3nnc(SCC(=O)N4CCc5ccccc54)n3c2cc1C	1.1	-6	-3	1	1.1
O=C(Cc1cccs1)N(c1ccc(Cl)cc1)C1C=CS(=O)(=O)C1 (stereo not given)	1.1	26	24	0.8	0.7
CN(C)c1nc(OCCOC(=O)c2ccccc2)nc(N(C)C)n1	1.5	99*	70*	0.3	0
CCOC(=O)N1CCC(NC(=O)C(NC(=O)C2CCCCC2)C(C)C)CC1 (stereo not given)	1.1	-3	-9	1.1	1
CCc1ccc(NC(=O)CSc2nc3cc(C(=O)OC)ccc3c(=O)n2CC2CCCO2)cc1 (stereo not given)	0.9	20	46	0.5	0.8
c1ccc2c(c1)OCC(c1csc3ncnc(N4CCCC4)c13)O2 (stereo not given)	1.9	99*	94*	0.1	0
CC1CCN(C(c2ccc(N(C)C)cc2)c2nnnn2Cc2ccc(F)cc2)CC1 (stereo not given)	1.2	26	-7	1.1	0.7
CCn1c(=O)c(C(=O)NCc2ccc(OC)c(OC)c2)c(O)c2ccccc21	1.2	40	95*	0	0.6
CC1(C)CC(n2c(NCCO)nc3c(c2=O)C2(CCCC2)Cc2ccccc2-3)CCO1 (stereo not given)	1.5	84*	84*	0.2	0.2
C/C(N)=C(/C#N)C(=O)COC(=O)COc1ccc(Cl)cc1C	1.2	21	4	1	0.8
CC(=O)Nc1ccc(-c2nnc(SCc3ccc(C)cc3)n2C)cc1	0.8	14	3	1	0.9
CN(C)c1nc(N2CCN(c3ccc(F)cc3)CC2)c(C#N)c(=O)o1	1.3	82*	-119	2.2*	0.2
COc1ccc(C)cc1NS(=O)(=O)c1ccc(Br)s1	1.1	98*	30	0.7	0
CCOC(=O)c1cc(NC(=O)OC)c(C)nc1C	0.9	-4	-21	1.2	1
